Measurements as given in PubChem BioAssay (NCATS).
Where “and” joins values, the source holds several entries; their conditions need not be identical. Equal entries are not always repeated. Values without a mark were called inactive. Calls follow the shape of the full dose curve.

Biological target: Glucocorticoid receptor (Homo sapiens) (UniProt P04150)
Experiment: GR-EFC Redistribution (AID 451)
Details: CHO-K1 GR-EFC translocation, beta-gal luminescence, 2 h
From the text: NIH Molecular Libraries Screening Centers Network [MLSCN]
NIH Chemical Genomics Center [NCGC]
The glucocorticoid receptor (GR) is a cytoplasmic receptor that belongs to the nuclear receptor family of ligand-dependent transcription factors. Upon glucocorticoid binding to its receptor, the glucocorticoid-GR complex translocates into the nucleus, where it binds as a dimer to specific DNA sequences (glucocorticoid response elements), enhancing or suppressing transcription of a wide variety of glucocorticoid-responsive genes. In addition to their important roles in normal physiology and metabolism, glucocorticoids are administered exogenously as treatments for a wide variety of allergic, autoimmune, and neoplastic conditions. Identification of compounds that modulate aspects of GR signalling would be useful in dissecting glucocorticoid response pathways as well as developing GR modulators with more targeted clinical effects.
Traditionally, GR modulators have been identified using receptor binding or direct transactivation assays. However, assays for glucocorticoid-dependent nuclear translocation can also be used to screen for compounds affecting GR signaling.
Immunocytochemical staining has been used to assay for GR translocation, but is not suitable for high throughout screening due to the multiple reagent addition and wash steps required. Recently, a novel cell-based GR assay in Enzyme Fragment Complementation (EFC) format was developed by DiscoveRx (Fremont, CA). The assay uses EFC of b-galactosidase (b-gal) as an indicator of GR-translocation in engineered CHO-K1 biosensor cells. The enzyme acceptor (EA) fragment of b-gal resides in the nucleus , as designed through the use of a proprietary set of sequence additions and modifications. The small peptide enzyme donor (ED) fragment of b-gal is fused directly to the C-terminus of GR, and is localized in the cytoplasm is the absence of receptor signaling. Upon binding to a GR ligand, the complex translocates to the nucleus, where intact enzyme activity is restored by complementation and b-gal activity is detected. We optimized this GR-EFC assay in homogenous 1536-well plate assay format for high throughput screening.
NCGC Assay Protocol Summary:
CHO-K1 cells stably expressing NLS-enzyme acceptor fragment (EA) of b-gal and GR-enzyme donor (ED) fragment of b-gal were maintained in F12 medium (Invitrogen, Carlsbad, CA) at 37 Celsius degrees under a humidified atmosphere containing 5% CO2 and 95% air. The medium contained 10% FBS, 2 mM L-glutamine, 50 U/ml penicillin 50 ug/ml streptomycin, and 250 ug/ml hygromycin and 500 ug/ml G418 (Invitrogen).
GR-translocation was measured beta-gal enzyme activity using the PathHunter Detection Kit containing cell membrane permeablizing reagent and beta-gal substrate (DiscoveRx, Fremont, CA). All compounds were screened as titrations from 0.6 nM to 46 uM final concentration. The assay was performed in 1536-well format as follows:
5 uL cell suspension (1,000 cells)/well
Incubation at 37 Celsius degrees for two hours
1.25 uL 1X detection buffer from the kit supplied by DiscoveRx
Incubation at room temperature for one hour
Read plate in luminescence mode in ViewLux plate reader (PerkinElmer)
Keywords: NIH Roadmap, MLSCN, MLI, MLSMR, GR-EFC, GREFC, qHTS, NCGC
Potency is read from the fitted curve at half-maximal effect.

Sequence of Glucocorticoid receptor (Homo sapiens) (P04150 whole entry, looked up): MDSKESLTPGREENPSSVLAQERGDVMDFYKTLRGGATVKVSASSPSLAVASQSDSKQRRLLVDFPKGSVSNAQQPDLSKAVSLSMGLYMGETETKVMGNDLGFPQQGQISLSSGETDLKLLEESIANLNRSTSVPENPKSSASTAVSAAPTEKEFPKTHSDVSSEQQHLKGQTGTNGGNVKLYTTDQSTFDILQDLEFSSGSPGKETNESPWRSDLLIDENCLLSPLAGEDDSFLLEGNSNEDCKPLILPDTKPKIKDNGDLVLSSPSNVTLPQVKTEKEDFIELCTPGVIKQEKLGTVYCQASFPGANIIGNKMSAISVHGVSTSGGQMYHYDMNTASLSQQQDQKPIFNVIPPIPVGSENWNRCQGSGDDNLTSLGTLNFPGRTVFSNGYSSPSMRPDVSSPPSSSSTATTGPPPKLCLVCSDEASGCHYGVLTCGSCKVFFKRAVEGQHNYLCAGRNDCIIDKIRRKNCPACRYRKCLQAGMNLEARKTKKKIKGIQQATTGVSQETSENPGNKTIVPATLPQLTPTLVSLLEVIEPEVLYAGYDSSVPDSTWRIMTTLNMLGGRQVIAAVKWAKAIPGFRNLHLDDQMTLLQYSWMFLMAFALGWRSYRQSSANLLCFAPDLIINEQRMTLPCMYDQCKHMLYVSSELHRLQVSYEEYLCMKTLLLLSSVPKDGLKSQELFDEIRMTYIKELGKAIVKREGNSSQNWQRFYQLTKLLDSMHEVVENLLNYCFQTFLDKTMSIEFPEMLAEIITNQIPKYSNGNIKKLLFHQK

SMILES | Potency
OC[C@@H]1O[C@@H](n2cnc3c(N[C@H]4CCC[C@@H]4O)ncnc32)[C@H](O)[C@H]1O | > 46 µM
CCC(=O)O[C@H](CC(=O)O)C[N+](C)(C)C | > 46 µM
COc1ccc(C(OCCN2CCC[C@@H](C(=O)O)C2)(c2ccc(OC)cc2)c2ccc(OC)cc2)cc1 | > 46 µM
N[C@H](C(=O)O)[C@@H]1[C@@H](C(=O)O)C1(F)F | > 46 µM
CS(=O)(=O)c1ccc(-c2cc(Br)sc2-c2ccc(F)cc2)cc1 | > 46 µM
N[C@@H](Cn1cc(I)c(=O)n(Cc2ccc(C(=O)O)cc2)c1=O)C(=O)O | > 46 µM
O=C(O)c1c(Br)c(Br)c(Br)c(Br)c1C1c2ccc(O)cc2Oc2cc(O)ccc21 | > 9.22 µM
CCCn1c(=O)[nH]c2nc(-c3ccc(S(=O)(=O)O)cc3)[nH]c2c1=O | > 46 µM
CC(C)(C)c1ccc(S(=O)(=O)/C=C\C#N)cc1 | > 46 µM
CCCCCCCC/C=C\CCCCCCCC(N)=O | > 46 µM
N[C@H](Cc1ccc(Cl)cc1)C(=O)O | > 46 µM
O=C(N/N=C\c1ccccc1O)c1ccccc1O | > 46 µM
O=C(O)c1ccc2c3c1cccc3c(=O)n1c3ccccc3nc21 | > 46 µM
NS(=O)(=O)c1cccc2c1c([N+](=O)[O-])cc1[nH]c(=O)c(=O)[nH]c12 | > 46 µM
O=C(O)c1cc(=O)c2ccc(Cl)cc2[nH]1 | > 46 µM
C[C@@H](C[C@H](N)C(=O)O)C(=O)O | > 9.22 µM
CC(C)Oc1ccc2c(=O)c3cc(C(=O)O)ccc3oc2c1 | > 46 µM
COc1ccccc1N1CCN(C[C@@H](C(=O)NC(C)(C)C)c2ccccc2)CC1 | > 46 µM
COc1ccccc1N1CCN(C[C@@H](O)COc2cccc3ccccc23)CC1 | > 46 µM and > 20.6 µM
N[C@H](CCC(=O)NCC(=O)O)C(=O)O | > 46 µM

SMILES | Potency
c1ccc2cc(C3=NCCN3)ncc2c1 | > 46 µM
CCCCNC(=O)[C@@H]1Cc2ccccc2N1C(=O)[C@H](N)CC | > 46 µM
Cc1cc(C)c(S(=O)(=O)Nc2cccc(C(F)(F)F)c2)c(C)c1 | > 46 µM
N[C@H](C(=O)O)[C@@H]1C[C@@H]1C(=O)O | > 46 µM
O=C(Nc1ccccc1)N[C@H]1C[C@H](C(=O)O)Nc2cc(Cl)cc(Cl)c21 | > 46 µM
O=C(NC1CCN(Cc2ccccc2)CC1)c1ccc(I)cc1 | > 46 µM
Oc1cc2c(cc1O)[C@H](c1ccccc1)CNCC2 | > 46 µM
COc1ccccc1CC(=N)N1C[C@@H]2C(=O)CCC(c3ccccc3)(c3ccccc3)[C@@H]2C1 | > 46 µM
COc1ccc(-c2ccc(=N)n(CCCC(=O)O)n2)cc1 | > 46 µM
O=S(=O)(NCCCCCCc1ccccc1)c1cccc2c(Cl)cccc12 | > 46 µM
CC[C@@H]1O[C@]2(C=C[C@@H]1C)C[C@H]1C[C@H](CC=C(C)[C@@H](O[C@@H]3C[C@H](OC)[C@H](O[C@@H]4C[C@H](OC)[C@H](O)[C@H](C)O4)[C@H](C)O3)[C@@H](C)C=CC=C3CO[C@@H]4[C@@H](O)C(C)=C[C@@H](C(=O)O1)[C@]34O)O2 | > 20.6 µM
COc1cc(/C=C(\C#N)C(N)=O)cc(CSc2nc3ccccc3s2)c1O | > 46 µM
N[C@@](C(=O)O)(c1ccc(P(=O)(O)O)cc1)C1CC1 | > 46 µM
CSc1nc(N)c2ncn([C@H]3O[C@H](COP(=O)(O)OP(=O)(O)OP(=O)(O)O)[C@@H](O)[C@@H]3O)c2n1 | > 46 µM
CC[C@]1(O)C[C@@H]2CN(CCc3c([nH]c4ccccc34)[C@](C(=O)OC)(c3cc4c(cc3OC)N(C=O)[C@H]3[C@@](O)(C(=O)OC)[C@H](C(=O)OC)[C@@]5(CC)C=CCN6CC[C@]43[C@H]65)C2)C1 | > 46 µM
CC[C@@](N)(C(=O)O)c1ccc(C(=O)O)cc1 | > 46 µM
CC(=O)Nc1ccc(OC[C@@H](O)CNC(C)C)cc1 | > 20.6 µM and > 46 µM
CCS(=O)(=O)N1CCC[C@H]2CN3CCc4cc(OC)ccc4[C@@H]3C[C@@H]21 | > 46 µM
COc1ccc(NC(=O)c2ccc(-c3ccc(-c4noc(C)n4)cc3C)cc2)cc1OCCN(C)C | > 46 µM
CC(C)NC[C@@H](O)COc1ccc(COCCOC(C)C)cc1 | > 20.6 µM and > 46 µM
